Results published in PubChem BioAssay AID1159580 (chemical genetic matrix, 2015).
Among all 5,500 compounds or so, about 2,000 (36%) were called active. Another 18% or so got no clear call; they are omitted. Rule as the data show it: active = normalized growth mostly below about 0.91 (no sharp cut-off); inconclusive = no clear call, values can overlap the other calls; inactive = mostly above about 0.92. The list shows a part of the results.

Assay: chemical genetic growth profiling, strain panel (AID 1159580);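 also: tested at 20 µM; growth read once vehicle control cultures reached saturation at 30 °C; 1 = growth at the plate median or of vehicle wells; lower values mean less growth of the strain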
Details: S. cerevisiae deletion strains, growth OD

Measured: normalized growth

NC(Cc1ccc(N(CCCl)CCCl)cc1)C(=O)O (stereo not given)
inactive: locus YAL013W, strain DEP1, stronger effect = lower value 0.981 | locus YAL040C, strain CLN3, stronger effect = lower value 0.995 | locus YCL061C, strain MRC1 (second series), stronger effect = lower value 0.996 | locus YDR150W, strain NUM1, stronger effect = lower value 1.01 | locus YDR363W, strain ESC2, stronger effect = lower value 0.986 | locus YER002W, strain NOP16, stronger effect = lower value 0.974 | locus YGR078C, strain PAC10, stronger effect = lower value 0.976 | locus YJR075W, strain HOC1, stronger effect = lower value 1 | locus YMR263W, strain SAP30, stronger effect = lower value 0.997 | locus YMR307W, strain GAS1, stronger effect = lower value 1 | locus YNL153C, strain GIM3, stronger effect = lower value 1.04 | locus YNL175C, strain NOP13, stronger effect = lower value 0.977 | locus YNL197C, strain WHI3, stronger effect = lower value 0.983 | locus YNL224C, strain SQS1, stronger effect = lower value 1.01 | locus YOR083W, strain WHI5 (second series), stronger effect = lower value 0.993
